CXXC DNA block – qHTS Fluorescence Polarization Assay for Inhibitors of MLL CXXC domain - DNA interaction; MLL-CXXC / FITC-HOXA9 DNA fluorescence polarization; Potency, µM (doses to about 115 µM), for the others: at the top dose activity change, negative = inhibition, most hits filed as inhibitors; Histone-lysine N-methyltransferase 2A (Homo sapiens), Q03164; 290,000 tested, 0.037% active; active = well fitted inhibition curve with a large enough effect in the polarisation, with a control signal flat, not every such curve was filed as active; inconclusive = small, poorly fitted or top-dose-only effect, or effect the other way, or a change in a side signal; inactive = no such curve, though single readings can be large or run the other way; the % refers to the polarisation; also: potency is read from the fitted curve at half-maximal effect
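Purified MLL-CXXC (added from a 7 uM solution) was preincubated 5 min at ambient with pinned compounds in 50 mM Tris-HCl pH 7.5, 50 mM NaCl, 1 mM DTT, 0.05% BSA. Fluorescein-labeled HOX-A9 DNA (50 nM solution) followed, 30 min, then polarization read.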
TRb-SRC2 inh – qHTS for Inhibitors of the Interaction of Thyroid Hormone Receptor and Steroid Receptor Coregulator 2 | AID 1469, 2008 | Potency, µM (doses to about 106 µM), inactives show top-dose activity change, negative = inhibition, actives largely listed as inhibitors | 280,000 tested, 0.065% active | TRbeta-SRC2 peptide binding, fluorescence polarization; receptor liganded with 1 µM T3 | Thyroid hormone receptor beta (Homo sapiens), P10828; active = well fitted inhibition curve with a large enough effect; inconclusive = small, poorly fitted or top-dose-only effect, or effect the other way;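 also: potency is read from the fitted curve at half-maximal effect; plate controls were bound peptide for no effect and peptide without receptor for full effect; nearly all actives have a fitted effect of over 50% in size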
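Fluorescence polarization of 20 nM Texas Red SRC2 peptide with 0.6 uM human TRb ligand-binding domain, in Tris buffer with 1uM T3 and 5% DMSO. Incubated 5 hr ambient; normalized to unbound and bound controls.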
Menin MLL FP FL – qHTS Assay for Inhibitors Targeting the Menin-MLL Interaction in MLL Related Leukemias: Competition With Fluorescein Labeled MLL-derived Peptide; Fluorescence polarization, fluorescein-MLL peptide displacement from menin; FP activity change, % at 61.4 µM; 290,000 tested, under 10 active; active = well fitted curve in the direction sought with a large enough effect in the polarisation, not every such curve was filed as active; inconclusive = small, poorly fitted or top-dose-only effect, or effect the other way, or a change in a side signal; inactive = no such curve, though single readings can be large or run the other way; the % refers to the polarisation; also: % of control where 0% means no effect
Menin MLL FP TR – qHTS Assay for Inhibitors Targeting the Menin-MLL Interaction in MLL Related Leukemias: Competition With Texas Red Labeled MLL-derived Mutant Peptide; 270,000 tested, 0.23% active; O00255; AID 1768, 2009; Potency, µM (titrated, usually from 61.6 µM), for inactives: at the highest dose FP activity change, negative = inhibition, actives largely listed as inhibitors; Menin + Texas Red MLL mutant peptide, fluorescence polarization; active = well fitted inhibition curve with a large enough effect in the polarisation, with a control signal flat, not every such curve was filed as active; inconclusive = small, poorly fitted or top-dose-only effect, or effect the other way, or a change in a side signal; inactive = no such curve, though single readings can be large or run the other way; the % refers to the polarisation; also: potency is read from the fitted curve at half-maximal effect; % of control where 0% means no effect
TR SRC2 fluor cs – Total Fluorescence Counterscreen for Inhibitors of the Interaction of Thyroid Hormone Receptor and Steroid Receptor Coregulator 2; TRb/SRC2 Texas Red total fluorescence interference; Potency, µM (top dose mostly 106 µM), inactives show top-dose fluorescence change, negative = quenching; 280,000 tested, 0.29% active; AID 1479, 2009; active = well fitted curve in either direction with a large enough effect; inconclusive = small, poorly fitted or top-dose-only effect; also: potency is read from the fitted curve at half-maximal effect; % is scaled to controls: 0 for no effect and ±100 for the full control effect
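Human TRβ ligand-binding domain (0.6 uM) and Texas Red SRC2 peptide (20 nM) in Tris buffer with 1 uM T3 and 5% DMSO were incubated with pinned compound for 5 hr at ambient temperature. Total fluorescence was computed as S + 2P (555/632 nm).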
RGS12 GoLoco inh – qHTS Assay for Inhibitors of RGS12 GoLoco Motif Activity (Red Fluorophore). AID 880, 2007. Guanine nucleotide-binding protein G(i) subunit alpha-1 (Homo sapiens), P63096. Potency, µM (doses to about 61.6 µM), for the others: at the top dose activity, negative = inhibition, hits mostly inhibitors. Gai1:RGS12 GoLoco peptide FP, rhodamine, 10 min. 230,000 tested, 0.44% active; active = well fitted inhibition curve with a large enough effect, not every such curve was filed as active; inactive = no such curve, though single readings can be large or run the other way; also: potency is read from the fitted curve at half-maximal effect; % is scaled to controls: 0 for no effect and ±100 for the full control effect; nearly all actives have a fitted effect of over 30% in size
* = called active by the depositor; i = inactive; ? = inconclusive; . = no result shown; ! = a repeat was not active; [ ] = dose if it differs, or a comment. Only some compounds are listed: those with a hit (about 0.5% of all), similar ones and a draw of the others.

SMILES	CXXC DNA block	TRb-SRC2 inh	Menin MLL FP FL	Menin MLL FP TR	TR SRC2 fluor cs	RGS12 GoLoco inh
CCC/C(=N\OCC)C1=C(O)CC(O)(CC(C)S(=O)(=O)CC)CC1=O (centres undefined)	.	1%[201 µM]	.	.	4%[201 µM]	.
CS/C(=N\O)C(=O)N(C)C	.	2%[201 µM]	.	.	0%[201 µM]	.
COc1cc2c3nnc(-c4ccccc4)c-3cn(Cc3ccccc3F)c2cc1OC	6%	-3%	?	13µM*	-1%	0%
O=c1/c(=C\c2cc([N+](=O)[O-])cc([N+](=O)[O-])c2O)sc2nc3ccccc3n12	-4%	16%	?	?	45µM*[quencher]	160%
Cc1cccc(N2CCN(C(=O)CCNS(=O)(=O)c3ccc4c(c3)CCN4C(=O)C3CC3)CC2C)c1 (centres undefined)	.	-3%	.	.	-5%	.
O=C(Nc1ccc2c(c1)CCC2)c1cc(S(=O)(=O)N2CCN(c3ccccc3)CC2)ccc1Cl	21%	21%	?	.	45µM*[fluorescent]	170%
CC1=C(C(=O)Nc2ccc(C)cc2Cl)C2(CCCCCC2)OC1=O	.	9%	.	.	11%	.
CC(C)(C)C(O)/C(=C\c1ccc(Cl)cc1)n1cncn1 (centres undefined)	.	-6%[201 µM]	.	.	-1%[201 µM]	.
C/C=C/C=C/C=O	.	0%	.	.	0%	6%
CCCCn1cnc2cc(NCc3ccccc3Cl)ccc21	.	-23%[53 µM]	.	.	0.063µM*[quencher]	.
CC1=C(c2ccc(C(C)C)cc2)S(=O)(=O)N=C1N1CCC(C(=O)NCCc2ccco2)CC1	.	-19%	.	.	25µM*[quencher]	.
Cc1ccc2c(N)c(C)ccc2c1	-10%	-3%	5	29%	0%	7%
C=Cc1ccc(Cn2c(C(=O)O)c(CNCc3ccccc3)c3ccc(C)cc32)cc1	.	-6%	.	.	-3%	.
Nc1ccc2nc(-c3ccc(O)cc3)sc2c1	.	-15%[53 µM]	.	.	79µM*[quencher]	.
O=C(C[n+]1cc(-c2ccccc2)n2c1CCCCC2)c1ccc(Cl)cc1	2%	4%	-5	?	3%	9%
CN(C)c1ncc2nc(-c3ccc(Cl)cc3)c(=O)n(CCC#N)c2n1	.	.	?	1%	.	-2%
CC1(C)C(C=C(Cl)Cl)[C@H]1C(=O)OCc1cccc(Oc2ccccc2)c1 (some centres undefined)	.	7%[201 µM]	.	.	0%[201 µM]	.
CCOc1cc(CNc2ccc(N3CCCCC3)cc2)cc(Br)c1OCC(=O)NC(C)(C)C	4%	-20%	2	-16%	2%	-2%
Cc1ccc2cc3c(N)c4c(C)ccc(C)c4nc3nc2c1	?	-1%	?	-25%	-1%	18µM*
CC1=[N+](C)c2ccc3ccccc3c2C1(C)C	1%	32µM*	.	?	4.5µM*[fluorescent]	165%
CC/C(=C/c1sc2ccc(C)cc2[n+]1CCCS(=O)(=O)[O-])SC	9%	?	?	?	45µM*[fluorescent]	-30%
Cc1cc2c(cc1NS(=O)(=O)c1ccc(Br)cc1)n(C)c(=O)c(=O)n2C	.	-21%	.	.	2239µM*[quencher]	.
CCn1cnc2scc(-c3ccccc3)c2c1=O	14%	-8%	-1	-16%	-4%	-12%
COC(=O)CC1Oc2ccc(Cl)cc2-n2cc(-c3ccc(C)cc3)nc21 (centres undefined)	.	-8%	.	.	22µM*[quencher]	.
CCn1c(C)nc2cc(C(=O)NNC(=S)Nc3ccc(Cl)cc3Cl)ccc21	-15%	-21%[53 µM]	-2	?	8.9µM*[quencher]	62%
SMILES	CXXC DNA block	TRb-SRC2 inh	Menin MLL FP FL	Menin MLL FP TR	TR SRC2 fluor cs	RGS12 GoLoco inh
COc1cc(O)c(C(=O)/C=C/c2ccccc2)c(O)c1	.	4%[11.2 µM]	1[11.7 µM]	-3%[11.7 µM]	-2%[11.2 µM]	.
O=[N+]([O-])c1ccc(N2CCN(C(=S)c3cccc([N+](=O)[O-])c3)CC2)cc1	1%	4%	1	.	0%	13µM*
O=C(OCC1CCC2OC2C1)C1CCC2OC2C1 (centres undefined)	.	3%[201 µM]	.	.	3%[201 µM]	.
c1ccc2[nH]c(NCCCc3cnc[nH]3)nc2c1	.	2%	-4	-18%	-4%	.
O=c1c(O)c(-c2ccc(O)cc2)oc2cc(O)cc(O)c12	.	7%	?	?	-10%	5%
CCCSc1ncc(Cl)c(C(=O)N(Cc2ccc(N(C)C)cc2)C2CCS(=O)(=O)C2)n1 (centres undefined)	.	-13%[53 µM]	.	.	4.5µM*[quencher]	.
Cc1ccc2cccc(NC(=O)COc3cc(C)c(Cl)c(C)c3)c2n1	.	6%	.	.	3%	.
O=C(CSc1nnc(-c2ccccc2)o1)c1ccc2c(c1)OCCO2	22%	9%	-1	5%	1%	-4%
O=C(CSc1nnc(-c2ccccc2)o1)c1cccc([N+](=O)[O-])c1	.	-8%	.	.	11µM*[quencher]	.
CCCSc1ncc(Cl)c(C(=O)N(Cc2cccc(Cl)c2)C2CCS(=O)(=O)C2)n1 (centres undefined)	.	-1%	.	.	9%	.
CN=C(N)NCC1CCOC1 (centres undefined)	.	2%[201 µM]	.	.	1%[201 µM]	.
O=C(O)CCCCCCCCCCC(=O)O	.	7%[201 µM]	.	.	1%[201 µM]	.
Cc1ccc(C)c(N2CCN(C(=O)CS(=O)(=O)c3cccc4nsnc34)CC2)c1	.	-29%	.	.	0.035µM*[quencher]	.
COC(=O)CCC(=O)OC1(C)C(=O)C=C2C=C(C3CC3)N(CC(C)C)C=C2C1=O (centres undefined)	-10%	9%[11.2 µM]	?	-28%[11.7 µM]	1%[11.2 µM]	3.5µM*!
C[N+]1(C2CCC3CCCC2C3O)CCCC1 (centres undefined)	24%	2%	6	3%	1%	2.8µM*
COc1ccc(/C=C2\CCCc3c2nc2ccccc2c3C(=O)O)cc1OC	?	-4%	?	.	4%	25µM*
COc1ccc(CNc2nc(-c3ccc(N(C)C)cc3)nc3ccccc23)c(OC)c1	.	.	-3	?	.	8.9µM*
CN(C)c1ncc2nc(-c3ccccc3)c(=O)n(CCC#N)c2n1	.	.	?	28µM*	.	-23%
COC(=O)c1cccc(C)c1S(=O)(=O)NC(=O)Nc1nc(OCC(F)(F)F)nc(N(C)C)n1	.	-3%[201 µM]	.	.	-1%[201 µM]	.
O=Cc1ccccc1Cl	.	1%	.	.	-2%	-4%
CCN(CC)c1ccc(/C=C/C(=O)C2C(=O)C=C(C)OC2=O)cc1 (centres undefined)	?	?	?	?	32µM*[fluorescent]	i
CCOC(=O)c1cnc2c(OC)cccc2c1Nc1cccc(O)c1	.	-6%	.	.	-2%	.
O=C(O)[C@@H]1[C@@H](C(=O)O)[C@@]23CCCC2=C2CC[C@@]3(C(=O)O)[C@@]3(C(=O)O)C[C@@]213	.	.	.	.	.	5%[14.2 µM]
